# Sampled rows, rich in hits. Any-hit rate of the full collection: about 19%.
# IL1B secr inh – inhibitors of inflammasome signaling (IL-1 beta secretion) | THP-1 LPS/ATP IL-1B secretion, AlphaLISA, 16 h; hits give low values | activity change, % at 57.5 µM | actives 4.7% (n = 360,000); in the data active means activity change below about -50%; inconclusive means mostly about -30% to -49%
#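 THP-1 cells pretreated 1 hr with compounds (up to 57.5 uM final), then stimulated with LPS (250 ng/mL final) plus ATP (1.25 mM final); secreted IL-1B measured by AlphaLISA after 16 hr, decreased signal indicating inhibition.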
# TDP1 cell CPT – DT40-hTDP1 cell growth loss with CPT; chicken DT40 Tdp1-/-;hTDP1 cells + 20 nM CPT, ATP luminescence, 48 h; Potency, µM (titrated, usually from 46.2 µM), for inactives: top-dose activity change, negative = growth inhibition, actives largely listed as inhibitors; actives 12% (n = 420,000); AID 686979; further: potency means the concentration at half of the fitted maximal effect; nearly all actives have a fitted effect of over 55% in size
#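 Cell growth measured by CellTiter-Glo luminescence after a minimum 48 h, 37 C compound exposure with 20 nM CPT in Tdp1-knockout DT40 cells stably expressing hTDP1, seeded 400/well; qHTS titration format.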
# HT1080 IDH1KD tx – HT-1080 IDH1 knockdown cell toxicity (counter line); HT-1080 IDH1 knockdown viability, ATP luminescence, 48 h; Potency, µM (top dose mostly 46.1 µM), without a hit: at the highest dose activity, negative = toxicity, hits mostly cytotoxic; actives 2% (n = 360,000);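 further: potency means the concentration at half of the fitted maximal effect; 0% = DMSO wells and -100% = cell-free medium wells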
#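 IDH1KD HT-1080 cells, 750/well, RPMI + 5% FBS; compound pinned after 2 h settling; 48 h, 37 °C; CellTiter-Glo luminescence; % activity normalised to DMSO and no-cell wells; curves fitted, classed by r2 and efficacy.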
# HT1080-NT tox – kills 2HG-producing HT-1080-NT fibrosarcoma cells | HT-1080-NT fibrosarcoma viability, CellTiter-Glo ATP luminescence, 48 h | Potency, µM (top dose mostly 46.1 µM), inactives show at the top dose activity, negative = less viability, usual class: cytotoxic | actives 1.6% (n = 360,000) | AID 686970;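 further: NT is the 2HG producing partner of a matched IDH1 knockdown line; potency means the concentration at half of the fitted maximal effect; 0% = DMSO-treated cells and -100% = media-only wells without cells; nearly all actives have a fitted effect of over 55% in size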
#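 750 cells/well, RPMI + 5% FBS; 2 h settle, compound pin-transfer, 48 h at 37 degrees C. CellTiter-Glo 10 min RT, luminescence. Normalized to DMSO and media-only wells.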
# DT40 TDP1 no CPT – qHTS for Inhibitors of human tyrosyl-DNA phosphodiesterase 1 (TDP1): qHTS in cells in absence of CPT; DT40 Tdp1-/- hTDP1 cells, no CPT, ATP luminescence, 48 h; Potency, µM (doses to about 46.2 µM), for inactives: top-dose activity change, negative = growth inhibition, actives largely listed as inhibitors; actives 15% (n = 420,000); AID 686978, 2013; further: potency means the concentration at half of the fitted maximal effect; nearly all actives have a fitted effect of over 55% in size
#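 No-CPT arm: Tdp1-/-;hTDP1 DT40 cells (400/well) plus compounds, incubated ≥48 hr at 37 °C. Readout CellTiter-Glo luminescence.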
# * = called active by the depositor; ? = inconclusive; . = no result shown; [ ] = dose if it differs, or a comment. Unless noted, the call rests on the fitted dose curve; in most records, active means well fitted curve in the direction sought with a large enough effect; inconclusive means small, poorly fitted or top-dose-only effect, or another doubt; inactive means no such curve, though single readings can be large; an effect the other way counts as inactive or inconclusive. Unless noted, on the % scale 0 is the no-effect control and ±100 the full control effect.
SMILES,IL1B secr inh,TDP1 cell CPT,HT1080 IDH1KD tx,HT1080-NT tox,DT40 TDP1 no CPT
C=C1C2CC[C@]3(CCC4[C@@]5(C)CCC[C@@]4(CN(CCO)C5)[C@@H]3C2)[C@@H]1O (some centres not stated),.,-8.7%[9.04 µM],.,.,-4.7%[9.04 µM]
O=C(CSc1nc2ccccc2nc1N1CCCC1)Nc1ccc(F)cc1,-11.8,?,12.2%,-0.4%,?
CC1CCCC(C)N1C(=O)c1cc(-c2ccc(Cl)c(Cl)c2)on1 (configuration not stated),-5.2,18.4µM*,?,-20.4%,?
COc1ccc(CC(=O)NCc2ccccc2)cc1,28.5,2.59µM*,8.2µM*,?,2.91µM*
O=c1cc(-c2ccccc2)cc(-c2ccccc2)n1CCO,?,-10.5%,7.8%,13.0%,-3.9%
COc1cc(C(C(=O)NC2CCCC2)N(C(=O)Cc2cccs2)C2CC2)cc(OC)c1OC (configuration not stated),-2.3,-12.3%,-3.8%,18.1%,?
CC(=O)Nc1ccc(C=NNC(=O)c2ccc(NS(=O)(=O)c3cccs3)cc2)cc1,7.0,-10.2%,-1.2%,-1.8%,2.3%
O=C(COC(=O)c1cc(-c2ccco2)nc2ccccc12)NCc1ccccc1,9.7,-26.1%,-13.1%,-13.7%,-23.6%
Cc1ccc(CN2C(=O)N(c3ccccc3)C(=O)C2CC(=O)Nc2ccccc2)cc1 (configuration not stated),.,-21.9%,.,.,?
COCc1cccc(-c2csc(C(C)(NC(C)=O)c3ccc(OC)cc3)n2)c1 (configuration not stated),-22.6,18.4µM*,14.7%,-1.7%,?
CCc1nn(Cc2cc(C)ccc2C)c(=O)c2cc3cc(C)ccc3n12,.,-12.5%,.,.,-11.9%
OCCNc1c2ccccc2nc2ccccc12,-8.5,13µM*,23.1µM*,23.1µM*,10.3µM*
CCCCN1CC(=O)N2[C@@H]3c4cc(OC)ccc4OC[C@@H]3[C@H](C(=O)OCC)[C@]2(C)C1=O,-2.1,-9.0%,-1.9%,5.6%,?
CCC/C(C(=O)NCCO)=C1/c2ccccc2C(=O)N1c1ccccc1,28.8,1.0%,0.3%,?,?
OCC1(Cc2ccccc2)CCN(Cc2cnc(-c3ccc(Cl)cc3)nc2)CC1,-94.1*,?,25.9µM*,?,23.1µM*
Cc1nn(C)c(C(=O)Nc2c(C)nn(Cc3c(F)c(F)c(F)c(F)c3F)c2C)c1Br,35.0,8.2µM*,12.2%,0.8%,3.66µM*
Nc1cc(-c2ccccc2)nn1S(=O)(=O)c1ccc(F)cc1,-13.8,29.1µM*,-6.6%,?,14.6µM*
CN1CCN(c2ncnc3c2c(-c2ccccc2)cn3-c2ccc(F)cc2)CC1,-206.9*,18.4µM*,23.1µM*,23.1µM*,5.17µM*
Cc1ccc(NC(=O)C(Cc2ccccc2)NC(=O)OCc2ccccc2)cc1C (configuration not stated),13.8,?,-5.0%,-11.9%,23.1µM*
CCOC(=O)c1c(C)n(-c2ccccc2)c2ccc(OC(=O)c3ccccc3NC(=O)C(C)(C)C)cc12,.,?,.,.,11.6µM*
Cc1ccc(C(=O)Nc2ccc(C(=O)O)cc2)cc1S(=O)(=O)N1CCC(C)CC1,.,-4.6%,.,.,6.5%
O=C(/C=C/c1ccccc1)c1cccs1,.,6.68µM*,.,.,9.44µM*
Cc1ccc(NC(=O)c2ncn(CCCN3CCN(c4ccccn4)CC3)n2)cc1C,-5.9,?,-5.6%,-1.5%,25.9µM*
Cc1ccccc1OCCC(=O)OCC(=O)NC(=O)c1ccccc1,-4.2,-0.9%,13.7%,5.0%,-6.4%
COc1cccc(NC(=O)CSC2=Nc3ccccc3N=C(c3ccc(F)cc3)C2)c1,.,18.4µM*,.,.,?
SMILES,IL1B secr inh,TDP1 cell CPT,HT1080 IDH1KD tx,HT1080-NT tox,DT40 TDP1 no CPT
COc1c2occc2c(OC)c2c(=O)cc(C(F)(F)F)oc12,-13.2,13.2%,-0.7%,7.5%,6.6%
CCOC(=O)c1oc2ccccc2c1NC(=O)c1ccc(Cl)s1,-12.6,?,8.4%,2.5%,?
Cn1c(=O)c2c(n3c4ccccc4nc13)NC(=O)CC2c1cccc(F)c1 (configuration not stated),.,-22.4%,.,.,-27.3%
CCC(CC)C(=O)N(C)c1c(C)nc2c(OCc3ccc(Cl)cc3)cccn12,10.6,8.2µM*,?,?,?
COc1cccc(OC)c1-c1cc(CCCc2cc(-c3c(OC)cccc3OC)nc3ccccc23)c2ccccc2n1,.,?,.,.,12.6µM*
CCN(CC(=O)Nc1ccc(NC(C)=O)cc1)C(=O)c1c(C)nn(Cc2ccc(C)cc2)c1Cl,-4.3,0.5%,-0.2%,1.1%[9.24 µM],16.9%
CCOC(=O)Cc1csc(NC(=O)c2ccc3ccccc3n2)n1,18.9,?,-0.8%,8.9%,18.4µM*
CC(C)N(C(=O)CSc1nc2ccccc2n1Cc1ccccc1F)C(C)C,-10.2,16.4µM*,-28.5%,1.8%,16.4µM*
COc1ccc(NC(=O)Nc2cc(C)ccc2OC)cc1,-16.3,-17.0%,-0.4%,9.8%,-16.8%
CCCOc1ccc(C2c3c(-c4c(C)cc(C)cc4O)n[nH]c3C(=O)N2CCO)cc1 (configuration not stated),.,20.6µM*,.,.,23.1µM*
Cc1ccccc1-c1ncc(CN2CCC(CO)(CCCc3ccccc3)CC2)cn1,-19.5,?,-16.9%,-17.5%,?
O=S(=O)(c1ccc(F)cc1)c1snnc1-c1ccccc1,-99.9*,4.11µM*,?,6.51µM*,2.91µM*
CC(C)OCCCNc1sc(S(=O)(=O)c2ccccc2)nc1S(=O)(=O)c1ccc(Cl)cc1,.,?,.,.,18.4µM*
COc1ccc(NC(=O)Nc2cccc(C(F)(F)F)c2)cn1,?,?,?,?,20.6µM*
CCCCN(C(=O)Cc1coc2cc(C)c(C)cc12)c1c(N)n(Cc2ccccc2)c(=O)[nH]c1=O,-4.2,-8.2%,-1.2%,-2.2%,-17.5%
COc1ccc(C(=O)c2oc3ccccc3c2NC(=O)c2cccc(OC)c2)cc1,.,-13.5%,.,.,-2.7%
CCOC(=O)C1CCCN(S(=O)(=O)c2c(C(=O)N3CCCCC3)c(C)n(C)c2C)C1 (configuration not stated),-1.2,-10.6%,13.5%,10.9%,8.0%
C[C@H](NC(N)=O)C(=O)N1CCN(S(=O)(=O)c2ccc3ccccc3c2)CC1,0.0,-8.7%,15.2%,23.0%,-13.4%
Cn1c(=O)n(C)c2cc(NC(=O)CSc3nnc(-c4ccccc4O)n3-c3ccccc3)ccc21,-9.5,18.4µM*,-13.0%,-18.8%,?
CN(Cc1ccc2ccccc2c1)C(=O)c1ccc(C(F)(F)F)cc1,?,-2.4%,0.8%,1.9%,-22.0%
CNC(=O)NC(=O)C(C)OC(=O)CCCSc1nc2ccccc2s1 (configuration not stated),28.5,-25.4%,-1.1%,-7.9%,-28.0%
CN1CCc2c(c3ccccc3n2C)C1,?,-2.3%,-0.9%,1.9%,-6.5%

# Assay outcomes: PubChem BioAssay, National Center for Advancing Translational Sciences (NCATS)
